Assay results taken from PubChem BioAssay AID1159580 (chemical genetic matrix, 2015).
Screen size: about 5,500 compounds; about 2,000 (36%) were called active. Inconclusive results (about 18%) are left out. Rule as the data show it: active = normalized growth mostly below about 0.91 (no sharp cut-off); inconclusive = no clear call, values can overlap the other calls; inactive = mostly above about 0.92. Some of the results follow.

Experiment: chemical genetic growth profiling, strain panel (AID 1159580);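 also: tested at 20 µM; growth read once vehicle control cultures reached saturation at 30 °C; 1 = growth at the plate median or of vehicle wells; lower values mean less growth of the strain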
Settings: growth OD

Measured: normalized growth

CC(=O)[O][Hg][c]1ccccc1
active: S. cerevisiae deletion strains, locus YJR066W, strain TOR1, stronger effect = lower value 0.00688 | S. cerevisiae deletion strains, locus YJR075W, strain HOC1, stronger effect = lower value 0.0645 | S. cerevisiae deletion strains, locus YKL009W, strain mrt4, stronger effect = lower value 0.0761 | S. cerevisiae deletion strains, locus YKL068W, stronger effect = lower value 0.0552 | S. cerevisiae deletion strains, locus YKL085W, strain MDH1 (second series), stronger effect = lower value 0.0536 | S. cerevisiae deletion strains, locus YKL085W, strain MDH1, stronger effect = lower value 0.0536 | S. cerevisiae deletion strains, locus YKL160W, strain elf1, stronger effect = lower value 0.0629 | S. cerevisiae deletion strains, locus YKL190W, strain CNB1, stronger effect = lower value 0.0488 | S. cerevisiae deletion strains, locus YKR001C, strain vps1, stronger effect = lower value 0.0636 | S. cerevisiae deletion strains, locus YKR026C, strain gcn3, stronger effect = lower value 0.0658 | S. cerevisiae deletion strains, locus YKR091W, strain srl3, stronger effect = lower value 0.0596 | S. cerevisiae deletion strains, locus YLL001W, strain dnm1, stronger effect = lower value 0.0611 | S. cerevisiae deletion strains, locus YLL026W, stronger effect = lower value 0.0582 | S. cerevisiae deletion strains, locus YLL041C, strain sdh2, stronger effect = lower value 0.0595 | S. cerevisiae deletion strains, locus YLR027C, strain aat2, stronger effect = lower value 0.0573 | S. cerevisiae deletion strains, locus YLR039C, strain RIC1, stronger effect = lower value 0.0904 | S. cerevisiae deletion strains, locus YLR058C, strain SHM2, stronger effect = lower value 0.0508 | S. cerevisiae deletion strains, locus YLR102C, strain apc9, stronger effect = lower value 0.0618 | S. cerevisiae deletion strains, locus YLR113W, strain HOG1, stronger effect = lower value 0.158 | S. cerevisiae deletion strains, locus YLR221C, strain rsa3, stronger effect = lower value 0.0629 | S. cerevisiae deletion strains, locus YLR258W, strain gsy2, stronger effect = lower value 0.0604 | S. cerevisiae deletion strains, locus YLR262C, strain YPT6 (second series), stronger effect = lower value 0.0742 | S. cerevisiae deletion strains, locus YLR262C, strain YPT6, stronger effect = lower value 0.103 | S. cerevisiae deletion strains, locus YLR268W, strain sec22, stronger effect = lower value 0.0681 | S. cerevisiae deletion strains, locus YLR320W, strain mms22, stronger effect = lower value 0.0826 | S. cerevisiae deletion strains, locus YLR330W, strain CHS5, stronger effect = lower value 0.0544 | S. cerevisiae deletion strains, locus YLR342W, strain FKS1 (second series), stronger effect = lower value 0.0755 | S. cerevisiae deletion strains, locus YLR342W, strain FKS1, stronger effect = lower value 0.0633 | S. cerevisiae deletion strains, locus YLR357W, strain rsc2, stronger effect = lower value 0.127 | S. cerevisiae deletion strains, locus YLR370C, strain arc18, stronger effect = lower value 0.0626 | S. cerevisiae deletion strains, locus YLR371W, strain rom2, stronger effect = lower value 0.0637 | S. cerevisiae deletion strains, locus YLR384C, strain iki3, stronger effect = lower value 0.0624 | S. cerevisiae deletion strains, locus YLR418C, strain cdc73, stronger effect = lower value 0.0951 | S. cerevisiae deletion strains, locus YML016C, strain PPZ1, stronger effect = lower value 0.0524 | S. cerevisiae deletion strains, locus YML032C, strain rad52, stronger effect = lower value 0.0836 | S. cerevisiae deletion strains, locus YML120C, strain ndi1, stronger effect = lower value 0.0619 | S. cerevisiae deletion strains, locus YML124C, strain tub3, stronger effect = lower value 0.0593 | S. cerevisiae deletion strains, locus YMR058W, strain fet3, stronger effect = lower value 0.0602 | S. cerevisiae deletion strains, locus YMR078C, strain ctf18, stronger effect = lower value 0.0736 | S. cerevisiae deletion strains, locus YMR125W, strain sto1, stronger effect = lower value 0.0779 | S. cerevisiae deletion strains, locus YMR129W, stronger effect = lower value 0.0611 | S. cerevisiae deletion strains, locus YMR205C, strain PFK2, stronger effect = lower value 0.0858 | S. cerevisiae deletion strains, locus YMR223W, strain ubp8, stronger effect = lower value 0.0679 | S. cerevisiae deletion strains, locus YMR231W, strain pep5, stronger effect = lower value 0.0683 | S. cerevisiae deletion strains, locus YMR263W, strain SAP30, stronger effect = lower value 0.0622 | S. cerevisiae deletion strains, locus YMR307W, strain GAS1, stronger effect = lower value 0.119 | S. cerevisiae deletion strains, locus YNL067W, strain RPL9B, stronger effect = lower value 0.0529 | S. cerevisiae deletion strains, locus YNL071W, strain lat1, stronger effect = lower value 0.0614 | S. cerevisiae deletion strains, locus YNL128W, strain TEP1, stronger effect = lower value 0.0633 | S. cerevisiae deletion strains, locus YNL153C, strain GIM3, stronger effect = lower value 0.0495 | S. cerevisiae deletion strains, locus YNL183C, strain NPR1, stronger effect = lower value -0.000716 | S. cerevisiae deletion strains, locus YNL209W, strain ssb2, stronger effect = lower value 0.0586 | S. cerevisiae deletion strains, locus YNL233W, strain BNI4, stronger effect = lower value 0.0544 | S. cerevisiae deletion strains, locus YNL248C, strain rpa49, stronger effect = lower value 0.0785 | S. cerevisiae deletion strains, locus YNL250W, strain rad50, stronger effect = lower value 0.0635 | S. cerevisiae deletion strains, locus YNL271C, strain bni1, stronger effect = lower value 0.0615 | S. cerevisiae deletion strains, locus YNL298W, strain CLA4, stronger effect = lower value 0.0614 | S. cerevisiae deletion strains, locus YNL307C, strain MCK1, stronger effect = lower value 0.0689 | S. cerevisiae deletion strains, locus YNL322C, strain KRE1 (second series), stronger effect = lower value 0.0671 | S. cerevisiae deletion strains, locus YNL322C, strain KRE1, stronger effect = lower value 0.0528 | S. cerevisiae deletion strains, locus YNR049C, strain mso1, stronger effect = lower value 0.0595 | S. cerevisiae deletion strains, locus YNR052C, strain pop2, stronger effect = lower value 0.0629 | S. cerevisiae deletion strains, locus YOL006C, strain TOP1, stronger effect = lower value 0.102 | S. cerevisiae deletion strains, locus YOL147C, strain pex11, stronger effect = lower value 0.058 | S. cerevisiae deletion strains, locus YOR001W, strain rrp6, stronger effect = lower value 0.0684 | S. cerevisiae deletion strains, locus YOR061W, strain CKA2, stronger effect = lower value 0.0465 | S. cerevisiae deletion strains, locus YOR069W, strain VPS5, stronger effect = lower value 0.0482 | S. cerevisiae deletion strains, locus YOR070C, strain gyp1, stronger effect = lower value 0.0606 | S. cerevisiae deletion strains, locus YOR080W, strain dia2, stronger effect = lower value 0.0661 | S. cerevisiae deletion strains, locus YOR083W, strain WHI5, stronger effect = lower value 0.0628 | S. cerevisiae deletion strains, locus YOR106W, strain vam3, stronger effect = lower value 0.0631 | S. cerevisiae deletion strains, locus YOR136W, strain idh2, stronger effect = lower value 0.0713 | S. cerevisiae deletion strains, locus YOR144C, strain elg1, stronger effect = lower value 0.0581 | S. cerevisiae deletion strains, locus YOR184W, strain ser1, stronger effect = lower value 0.073 | S. cerevisiae deletion strains, locus YOR231W, strain MKK1, stronger effect = lower value 0.132 | S. cerevisiae deletion strains, locus YOR265W, strain rbl2, stronger effect = lower value 0.0563 | S. cerevisiae deletion strains, locus YOR270C, strain vph1, stronger effect = lower value 0.0933 | S. cerevisiae deletion strains, locus YOR290C, strain snf2, stronger effect = lower value 0.0699 | S. cerevisiae deletion strains, locus YOR316C, strain cot1, stronger effect = lower value 0.0597 | S. cerevisiae deletion strains, locus YPL051W, strain arl3, stronger effect = lower value 0.063 | S. cerevisiae deletion strains, locus YPL055C, strain LGE1, stronger effect = lower value 0.076 | S. cerevisiae deletion strains, locus YPL078C, strain atp4, stronger effect = lower value 0.0655 | S. cerevisiae deletion strains, locus YPL106C, strain sse1, stronger effect = lower value 0.1 | S. cerevisiae deletion strains, locus YPL240C, strain hsp82, stronger effect = lower value 0.0559 | S. cerevisiae deletion strains, locus YPL241C, strain CIN2, stronger effect = lower value 0.0515 | S. cerevisiae deletion strains, locus YPL256C, strain CLN2, stronger effect = lower value 0.132 | S. cerevisiae deletion strains, locus YPR119W, strain clb2, stronger effect = lower value 0.0616 | S. cerevisiae deletion strains, locus YPR141C, strain kar3, stronger effect = lower value 0.0673 | S. cerevisiae deletion strains, locus YPR163C, strain tif3, stronger effect = lower value 0.0707 | S. cerevisiae deletion strains, locus YPR167C, strain met16, stronger effect = lower value 0.0616 | S. cerevisiae deletion strains, strain wtn01, stronger effect = lower value 0.0633 | S. cerevisiae strains, strain wild type, stronger effect = lower value 0.0493
